Targets with a hit are over-represented here; the source holds about 8,800 in all. About 0.5% of all pairs of compound and target were hits. A number with no mark means an inactive call.

From the supplement of paper PMC10849652 come the findings set out here.

Chain of UniProt Q06547 (Q06547 whole entry, looked up): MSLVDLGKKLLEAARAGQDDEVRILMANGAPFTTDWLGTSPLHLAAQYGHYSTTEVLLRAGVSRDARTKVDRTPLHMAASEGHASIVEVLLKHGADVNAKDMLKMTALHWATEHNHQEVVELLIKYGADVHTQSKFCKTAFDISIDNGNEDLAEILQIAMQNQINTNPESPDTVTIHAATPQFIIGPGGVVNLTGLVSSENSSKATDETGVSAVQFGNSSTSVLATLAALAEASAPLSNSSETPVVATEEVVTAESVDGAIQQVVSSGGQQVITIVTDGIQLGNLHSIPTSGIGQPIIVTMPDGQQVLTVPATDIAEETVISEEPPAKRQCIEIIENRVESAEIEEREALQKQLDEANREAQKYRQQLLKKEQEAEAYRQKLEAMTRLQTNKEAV
Chain of UniProt Q13409 (Q13409 whole entry, looked up): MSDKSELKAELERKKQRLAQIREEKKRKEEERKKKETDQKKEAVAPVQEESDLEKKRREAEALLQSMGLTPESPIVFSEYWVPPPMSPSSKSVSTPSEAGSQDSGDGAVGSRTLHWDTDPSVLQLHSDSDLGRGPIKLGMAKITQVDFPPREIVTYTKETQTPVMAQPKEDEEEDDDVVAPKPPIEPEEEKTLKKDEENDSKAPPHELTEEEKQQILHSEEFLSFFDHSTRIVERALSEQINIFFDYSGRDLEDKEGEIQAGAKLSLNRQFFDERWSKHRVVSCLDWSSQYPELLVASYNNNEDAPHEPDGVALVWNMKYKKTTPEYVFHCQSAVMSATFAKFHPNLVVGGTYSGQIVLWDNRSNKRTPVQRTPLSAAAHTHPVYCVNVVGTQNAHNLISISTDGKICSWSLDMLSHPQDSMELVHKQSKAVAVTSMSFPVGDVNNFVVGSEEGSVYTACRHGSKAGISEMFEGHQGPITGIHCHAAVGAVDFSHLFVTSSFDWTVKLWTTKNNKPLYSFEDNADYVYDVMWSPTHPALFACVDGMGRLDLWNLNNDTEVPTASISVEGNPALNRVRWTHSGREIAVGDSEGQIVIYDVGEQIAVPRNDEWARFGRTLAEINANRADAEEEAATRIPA
Chain of UniProt Q9BXW9 (Q9BXW9 whole entry, looked up): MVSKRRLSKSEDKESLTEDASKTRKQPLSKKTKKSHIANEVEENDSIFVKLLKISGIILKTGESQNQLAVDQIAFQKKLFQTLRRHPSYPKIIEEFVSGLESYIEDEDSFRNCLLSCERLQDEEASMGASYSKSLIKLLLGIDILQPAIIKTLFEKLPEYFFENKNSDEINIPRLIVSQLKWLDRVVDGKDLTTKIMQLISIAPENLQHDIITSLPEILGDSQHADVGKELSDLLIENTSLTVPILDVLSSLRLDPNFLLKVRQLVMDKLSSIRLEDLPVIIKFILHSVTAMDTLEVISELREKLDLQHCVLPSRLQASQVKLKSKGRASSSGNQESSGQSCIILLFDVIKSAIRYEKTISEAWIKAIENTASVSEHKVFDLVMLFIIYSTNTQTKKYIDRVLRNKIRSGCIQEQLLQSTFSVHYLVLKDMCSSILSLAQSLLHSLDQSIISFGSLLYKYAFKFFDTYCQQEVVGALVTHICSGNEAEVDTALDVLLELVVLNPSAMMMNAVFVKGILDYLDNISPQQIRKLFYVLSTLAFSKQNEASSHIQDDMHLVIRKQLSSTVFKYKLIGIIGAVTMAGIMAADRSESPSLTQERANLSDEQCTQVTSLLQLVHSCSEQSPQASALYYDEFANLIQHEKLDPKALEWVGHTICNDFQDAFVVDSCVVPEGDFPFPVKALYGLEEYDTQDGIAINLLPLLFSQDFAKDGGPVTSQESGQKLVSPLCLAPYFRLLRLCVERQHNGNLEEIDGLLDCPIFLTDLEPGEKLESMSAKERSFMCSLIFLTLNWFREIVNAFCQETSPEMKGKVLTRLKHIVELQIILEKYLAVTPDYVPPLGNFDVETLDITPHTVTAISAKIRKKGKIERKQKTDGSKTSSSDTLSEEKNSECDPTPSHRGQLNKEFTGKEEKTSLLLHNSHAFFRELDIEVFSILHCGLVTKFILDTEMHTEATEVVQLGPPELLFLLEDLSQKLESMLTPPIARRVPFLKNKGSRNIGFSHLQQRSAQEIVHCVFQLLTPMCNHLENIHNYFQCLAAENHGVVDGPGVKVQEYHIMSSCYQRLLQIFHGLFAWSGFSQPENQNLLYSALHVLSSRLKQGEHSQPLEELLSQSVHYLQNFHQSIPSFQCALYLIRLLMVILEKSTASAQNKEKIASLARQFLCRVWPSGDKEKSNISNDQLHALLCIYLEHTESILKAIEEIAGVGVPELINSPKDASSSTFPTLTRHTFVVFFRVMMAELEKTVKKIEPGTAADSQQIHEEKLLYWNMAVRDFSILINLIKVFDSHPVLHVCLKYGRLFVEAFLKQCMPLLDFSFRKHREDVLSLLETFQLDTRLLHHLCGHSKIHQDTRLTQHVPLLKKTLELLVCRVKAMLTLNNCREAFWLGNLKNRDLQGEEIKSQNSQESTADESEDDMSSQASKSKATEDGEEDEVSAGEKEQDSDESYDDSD
Chain of UniProt P51116 (P51116 whole entry, looked up): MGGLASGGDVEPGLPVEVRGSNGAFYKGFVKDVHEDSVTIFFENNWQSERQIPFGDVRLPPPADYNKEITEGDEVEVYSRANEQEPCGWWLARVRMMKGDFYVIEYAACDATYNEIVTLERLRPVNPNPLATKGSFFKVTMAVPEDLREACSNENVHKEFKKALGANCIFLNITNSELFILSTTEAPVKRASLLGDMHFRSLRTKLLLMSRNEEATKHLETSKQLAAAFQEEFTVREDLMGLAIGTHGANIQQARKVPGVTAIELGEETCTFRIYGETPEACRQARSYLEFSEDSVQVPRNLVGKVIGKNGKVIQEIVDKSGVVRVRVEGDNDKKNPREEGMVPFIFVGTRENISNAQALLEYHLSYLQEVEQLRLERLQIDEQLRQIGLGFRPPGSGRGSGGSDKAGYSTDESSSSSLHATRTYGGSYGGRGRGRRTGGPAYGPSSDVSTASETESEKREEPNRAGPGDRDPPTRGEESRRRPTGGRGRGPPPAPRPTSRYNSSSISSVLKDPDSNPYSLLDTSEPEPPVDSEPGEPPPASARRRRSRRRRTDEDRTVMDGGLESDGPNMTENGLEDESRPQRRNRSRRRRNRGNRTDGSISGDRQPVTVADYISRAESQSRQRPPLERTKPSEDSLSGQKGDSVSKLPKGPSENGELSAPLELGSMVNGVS
Chain of UniProt O43768 (O43768 whole entry, looked up): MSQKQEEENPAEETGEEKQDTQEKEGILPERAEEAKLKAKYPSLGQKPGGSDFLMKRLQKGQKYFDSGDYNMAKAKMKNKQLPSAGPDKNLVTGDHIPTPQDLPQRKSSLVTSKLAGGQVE
Chain of UniProt Q8N9F7 (Q8N9F7 whole entry, looked up): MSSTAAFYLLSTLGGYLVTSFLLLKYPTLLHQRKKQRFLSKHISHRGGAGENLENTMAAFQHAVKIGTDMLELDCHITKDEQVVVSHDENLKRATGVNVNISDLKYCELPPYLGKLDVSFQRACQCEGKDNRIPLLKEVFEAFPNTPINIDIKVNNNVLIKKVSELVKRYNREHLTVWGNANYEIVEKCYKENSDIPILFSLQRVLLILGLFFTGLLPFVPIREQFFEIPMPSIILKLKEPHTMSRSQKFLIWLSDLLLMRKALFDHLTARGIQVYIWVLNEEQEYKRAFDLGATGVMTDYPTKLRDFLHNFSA
Chain of UniProt Q13347 (Q13347 whole entry, looked up): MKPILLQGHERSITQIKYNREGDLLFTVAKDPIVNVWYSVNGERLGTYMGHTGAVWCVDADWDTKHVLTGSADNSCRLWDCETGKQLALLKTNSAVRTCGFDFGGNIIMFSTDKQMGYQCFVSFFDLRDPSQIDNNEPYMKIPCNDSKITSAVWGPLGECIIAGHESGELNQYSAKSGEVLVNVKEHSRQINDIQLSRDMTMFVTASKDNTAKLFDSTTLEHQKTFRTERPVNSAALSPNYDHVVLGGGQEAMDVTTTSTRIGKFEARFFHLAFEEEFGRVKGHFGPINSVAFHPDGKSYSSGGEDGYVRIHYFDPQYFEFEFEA
Chain of UniProt Q86YP4 (Q86YP4 whole entry, looked up): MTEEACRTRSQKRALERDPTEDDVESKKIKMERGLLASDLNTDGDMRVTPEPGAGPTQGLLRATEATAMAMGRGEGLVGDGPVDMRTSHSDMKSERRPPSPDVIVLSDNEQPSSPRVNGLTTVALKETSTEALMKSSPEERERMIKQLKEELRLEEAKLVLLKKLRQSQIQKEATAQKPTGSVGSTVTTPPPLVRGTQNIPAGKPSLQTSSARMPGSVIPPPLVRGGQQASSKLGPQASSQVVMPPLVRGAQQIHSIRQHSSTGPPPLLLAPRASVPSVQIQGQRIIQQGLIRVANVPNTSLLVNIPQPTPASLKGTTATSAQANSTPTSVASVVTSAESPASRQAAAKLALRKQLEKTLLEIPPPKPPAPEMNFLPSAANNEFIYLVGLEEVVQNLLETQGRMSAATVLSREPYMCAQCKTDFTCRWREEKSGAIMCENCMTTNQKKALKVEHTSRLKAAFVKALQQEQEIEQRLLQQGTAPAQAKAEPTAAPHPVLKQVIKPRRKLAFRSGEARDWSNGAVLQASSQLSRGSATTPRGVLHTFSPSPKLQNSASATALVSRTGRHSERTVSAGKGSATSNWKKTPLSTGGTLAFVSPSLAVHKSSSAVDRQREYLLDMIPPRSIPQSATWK
Chain of UniProt P49356 (P49356 whole entry, looked up): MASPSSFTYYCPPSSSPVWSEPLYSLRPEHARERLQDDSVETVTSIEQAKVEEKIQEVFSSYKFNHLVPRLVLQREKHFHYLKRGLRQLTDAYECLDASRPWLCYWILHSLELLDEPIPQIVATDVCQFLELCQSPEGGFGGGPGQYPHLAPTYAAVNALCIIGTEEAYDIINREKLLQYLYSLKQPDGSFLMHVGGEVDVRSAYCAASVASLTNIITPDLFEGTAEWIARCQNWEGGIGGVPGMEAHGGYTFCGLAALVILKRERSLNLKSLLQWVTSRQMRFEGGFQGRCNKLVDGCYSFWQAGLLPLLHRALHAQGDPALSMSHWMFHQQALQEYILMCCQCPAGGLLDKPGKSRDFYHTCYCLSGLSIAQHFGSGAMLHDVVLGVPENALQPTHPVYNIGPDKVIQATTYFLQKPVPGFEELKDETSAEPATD

Compound in one experiment: C1CCN(C1)C(=O)NC2=CC=CC(=C2)NC3=NC=C(C(=N3)NCCC4=CN=CN4)Br
The experiment can be described thus: log2 fold change, soluble protein after heating vs DMSO (PISA); higher = thermal stabilisation; K562 lysate, 10 uM; active = over 0.2 and 3.5 SD of the protein, either way, in both replicates (recomputed). In outline:
(§1)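 The values are log-two fold changes in thermal stability compared with solvent controls and come from duplicates. They were obtained by TMTpro 16plex LC-MS/MS, with channel sums equalised, on the supernatant after 21,000xg for 90 min. That supernatant came from crude K562 extract at 1 mg/mL protein treated with 10 μM compound for 30 min, heated for 3 min across 48°C-58°C, pooled and brought to 0.5% NP-40 at 4°C.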
Take FAU (UniProt E9PR30): the log2 fold change was 0.011.
On the same count and under the same terms, under FTSJ3 (UniProt Q8IY81) stands 0.012.
Same read-out and setting: in the case of GALK1 isoform 2 (UniProt P51570) it was 0.023.
FHOD1 (UniProt Q9Y613): the log2 fold change is -0.011.
Still for that read-out and setting: under FNTB (UniProt P49356) stands 0.028.
The same measure, in the same setting: in the case of ETHE1 (UniProt O95571) it was -0.046; in that of GATAD2A isoform 3 (UniProt Q86YP4), -0.037; in that of DYNC1I2 isoform 2 (UniProt Q13409), 0.005.
Regarding EIF3I (UniProt Q13347), the log2 fold change was 0.004.
Same read-out and setting: in the case of ENSA isoform 3 (UniProt O43768) it was 0.006; in that of GDPD1 (UniProt Q8N9F7), 0.032.
On the same count and under the same terms, in the case of EEF1A1, A0A087WVQ9 it was -0.019.
As for FAM98A (UniProt Q8NCA5), the log2 fold change was -0.05.
For the target GEMIN5 (UniProt Q8TEQ6), the log2 fold change is 0.
Turning to FXR2 (UniProt P51116), the log2 fold change is -0.085.
Same read-out and setting: in the case of ENO1 isoform 2 (UniProt P06733) it was -0.033.
On the same count and under the same terms, in the case of GABPB1 (UniProt Q06547) it was 0.026; in that of GABPB1 isoform 3 (UniProt Q06547), -0.032; in that of EIF2B4 (UniProt Q9UI10), -0.009.
Still for that read-out and setting: in the case of FYN (UniProt P06241) it was 0.132; in that of DUS2 (UniProt Q9NX74), -0.016.
As for FBXO45 (UniProt P0C2W1), the log2 fold change is 0.018.
Same read-out and setting: in the case of EP400 isoform 5 (UniProt Q96L91) it was -0.027.
On the same count and under the same terms, under ECI2 (UniProt O75521) stands -0.03.
On the same count and under the same terms, under FBLL1 (UniProt A6NHQ2) stands 0.021; under FADS3 (UniProt Q9Y5Q0), 0.109; under FANCD2 isoform 1 (UniProt Q9BXW9), -0.062.
As to DYRK1A (UniProt Q13627), the log2 fold change was -0.008.
In the case of GGA2 (UniProt Q9UJY4), the log2 fold change was 0.074.
Regarding DYNC1I2 isoform 5 (UniProt Q13409), the log2 fold change is -0.007.
Still for that read-out and setting: under EXOC1 (UniProt Q9NV70) stands 0.014.
The same measure, in the same setting: under FAM83A (UniProt Q86UY5) stands -0.062; under DST (UniProt Q03001), -0.046.
The same measure, in the same setting: in the case of GCN1 (UniProt Q92616) it was -0.008; in that of FDX2 (UniProt Q6P4F2), -0.402; in that of ENO1, A0A2R8YEM5, 0.

Compound in a further experiment: C1CN(CCC1(CC2=CC=C(C=C2)Cl)N)C3=NC=NC4=C3C=CN4
The experiment is described as above. In outline:
as §1
Turning to FAU (UniProt E9PR30), the log2 fold change is -0.021.
As to FTSJ3 (UniProt Q8IY81), the log2 fold change is 0.022.
The same measure, in the same setting: under GALK1 isoform 2 (UniProt P51570) stands 0.058.
The same measure, in the same setting: under FHOD1 (UniProt Q9Y613) stands -0.009; under FNTB (UniProt P49356), -0.022.
Regarding ETHE1 (UniProt O95571), the log2 fold change was -0.013.
Still for that read-out and setting: in the case of GATAD2A isoform 3 (UniProt Q86YP4) it was 0.034; in that of DYNC1I2 isoform 2 (UniProt Q13409), -0.006; in that of EIF3I (UniProt Q13347), -0.007.
Turning to ENSA isoform 3 (UniProt O43768), the log2 fold change is 0.006.
Same read-out and setting: in the case of GDPD1 (UniProt Q8N9F7) it was 0.086; in that of EEF1A1, A0A087WVQ9, -0.001.
Still for that read-out and setting: under FAM98A (UniProt Q8NCA5) stands -0.017; under GEMIN5 (UniProt Q8TEQ6), -0.006; under FXR2 (UniProt P51116), 0.003.
ENO1 isoform 2 (UniProt P06733): the log2 fold change is 0.027.
Still for that read-out and setting: in the case of GABPB1 (UniProt Q06547) it was -0.008; in that of GABPB1 isoform 3 (UniProt Q06547), 0.084; in that of EIF2B4 (UniProt Q9UI10), 0.07.
Still for that read-out and setting: in the case of FYN (UniProt P06241) it was -0.018; in that of DUS2 (UniProt Q9NX74), 0.05; in that of FBXO45 (UniProt P0C2W1), 0.01.
The same measure, in the same setting: in the case of EP400 isoform 5 (UniProt Q96L91) it was -0.023; in that of ECI2 (UniProt O75521), 0.045.
For FBLL1 (UniProt A6NHQ2), the log2 fold change was 0.022.
The same measure, in the same setting: in the case of FADS3 (UniProt Q9Y5Q0) it was -0.291; in that of FANCD2 isoform 1 (UniProt Q9BXW9), 0.095.
On the same count and under the same terms, in the case of DYRK1A (UniProt Q13627) it was -0.034; in that of GGA2 (UniProt Q9UJY4), 0.034; in that of DYNC1I2 isoform 5 (UniProt Q13409), 0.016.
The same measure, in the same setting: in the case of EXOC1 (UniProt Q9NV70) it was -0.016; in that of FAM83A (UniProt Q86UY5), 0.008.
As to DST (UniProt Q03001), the log2 fold change is 0.
On the same count and under the same terms, in the case of GCN1 (UniProt Q92616) it was 0.003; in that of FDX2 (UniProt Q6P4F2), -0.17.
Same read-out and setting: in the case of ENO1, A0A2R8YEM5 it was 0.032.
